# EPAC1 antagonist = antagonists of human EPAC1; O95398; EPAC1 GEF assay, Rap1b-BODIPY-GDP exchange fluorescence; Potency, µM (highest dose often 115 µM), for the others: top-dose activity change, negative = inhibition, actives largely listed as inhibitors; actives 0.14% (n = 360,000); AID 720709;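 note: potency is the fitted concentration of half-maximal effect; plate controls were vehicle for no effect and positive control for full effect; nearly all actives have a fitted effect of over 50% in size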
# Target sequence (O95398 whole entry, looked up): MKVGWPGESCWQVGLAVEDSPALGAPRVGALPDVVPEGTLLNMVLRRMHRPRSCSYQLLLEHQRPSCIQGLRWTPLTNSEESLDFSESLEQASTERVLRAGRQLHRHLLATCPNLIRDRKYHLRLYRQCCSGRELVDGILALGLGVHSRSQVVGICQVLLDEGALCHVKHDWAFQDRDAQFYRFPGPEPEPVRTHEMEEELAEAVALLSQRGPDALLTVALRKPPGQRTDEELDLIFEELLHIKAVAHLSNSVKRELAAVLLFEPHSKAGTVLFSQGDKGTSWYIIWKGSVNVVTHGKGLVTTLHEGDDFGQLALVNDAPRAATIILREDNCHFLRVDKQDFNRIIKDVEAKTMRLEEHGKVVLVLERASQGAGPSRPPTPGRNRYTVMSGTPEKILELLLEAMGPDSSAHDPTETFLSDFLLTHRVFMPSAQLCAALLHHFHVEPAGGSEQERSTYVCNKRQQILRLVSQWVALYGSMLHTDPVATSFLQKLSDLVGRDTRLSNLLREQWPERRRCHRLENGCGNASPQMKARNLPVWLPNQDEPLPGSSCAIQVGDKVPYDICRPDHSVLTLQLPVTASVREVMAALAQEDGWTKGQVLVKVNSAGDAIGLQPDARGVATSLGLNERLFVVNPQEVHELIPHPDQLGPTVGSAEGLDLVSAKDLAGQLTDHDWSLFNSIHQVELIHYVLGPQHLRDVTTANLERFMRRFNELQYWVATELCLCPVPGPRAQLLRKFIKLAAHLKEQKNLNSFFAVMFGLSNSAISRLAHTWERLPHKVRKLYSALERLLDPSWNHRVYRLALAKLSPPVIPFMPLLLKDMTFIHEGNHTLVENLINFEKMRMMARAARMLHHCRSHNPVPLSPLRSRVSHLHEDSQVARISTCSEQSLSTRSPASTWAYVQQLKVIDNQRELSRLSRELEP
# USP1-UAF1 inh = blocks the human USP1/UAF1 deubiquitinase complex; AID 743255; Potency, µM (titrated, usually from 57.1 µM), for the others: at the top dose activity change, negative = inhibition, actives largely listed as inhibitors; O94782; actives 0.23% (n = 390,000); recombinant USP1/UAF1, Ub-Rhodamine cleavage fluorescence; note: potency is the fitted concentration of half-maximal effect; % is set by controls: 0 for no effect and ±100 for the full control effect; nearly all actives have a fitted effect of over 60% in size
#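 1 nM enzyme complex + cpd, 15 min RT; start with Ub-Rho 150nM final; kinetic fluorescence ex 480/em 540, 6 reads q60 s. Buffer 50mM HEPES pH 7.8, 0.5mM EDTA, 0.1 mg/ml BSA, 1mM TCEP, 0.01% Tween-20.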
# EPAC2 antagonist = EPAC2 (human) antagonism. Q8WZA2. AID 720708. Potency, µM (series often up to 114 µM), for inactives: at the highest dose activity, negative = inhibition, usual class: inhibitors. EPAC2 GEF exchange of Rap1B-BODIPY-GDP, fluorescence. actives 0.18% (n = 360,000); note: potency is the fitted concentration of half-maximal effect; % is set by controls: 0 for no effect and ±100 for the full control effect; nearly all actives have a fitted effect of over 45% in size
# EPAC1 agonist = activates human EPAC1 exchange factor | EPAC1 agonist qHTS, biochemical assay; response scale: 100% = response to 6.5 mM cAMP | Potency, µM (titrated, usually from 154 µM), for inactives: at the highest dose activation, hits mostly activators | actives 0.073% (n = 360,000) | AID 720707; note: potency is the fitted concentration of half-maximal effect; nearly all actives have a fitted effect of over 60% in size
#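 Normalized to 6.5 mM cAMP, activity reflects EPAC1-catalysed release of BODIPY-GDP from Rap1B, followed kinetically over 30 min at 480 nm excitation, 540 nm emission. Reaction contained 100 nM EPAC1, 250 nM Rap1B-BODIPY-GDP, 50 uM GDP.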
# EPAC2 ag = EPAC2 (human) agonism. Q8WZA2. EPAC2 activation, biochemical qHTS; response scale: 100% = 6.5 mM cAMP response. Potency, µM (doses to about 154 µM), inactives show at the highest dose activation, actives largely listed as activators. actives 0.079% (n = 360,000); note: potency is the fitted concentration of half-maximal effect; nearly all actives have a fitted effect of over 50% in size
#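 Exchange assay: 100 nM EPAC2 with 250 nM Rap1B-BODIPY-GDP and 50 uM GDP. Fluorescence (ex 480/em 540 nm) read every 5 min for 30 min at room temperature. Data normalized to 6.5 mM cAMP as agonist control.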
# VDR inh = vitamin D3 receptor (human) inhibition. P11473. VDR-SRC2-3 peptide fluorescence polarization, 2 h. actives 0.93% (n = 400,000). Potency, µM, for the others: max response, negative = inhibition, actives largely listed as inhibitors; note: potency is the fitted concentration of half-maximal effect; % is set by controls: 0 for no effect and ±100 for the full control effect
#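 The screen uses fluorescence polarization to detect compounds that interfere with recruitment of the SRC2-3 coactivator peptide to VDR; plates are read after 2 h at room temperature.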
# USP1-UAF1 confirm = blocks human USP1/UAF1 cleavage of Ub-Rhodamine; AID 540327; actives 50% (n = 50); Potency, µM (top dose mostly 114 µM), for inactives: at the highest dose activity change, negative = inhibition, most hits filed as inhibitors; shares compounds with VDR inh; Ub-Rhodamine cleavage, fluorescence kinetic read
# VDR confirm = inhibits human vitamin D receptor, primary hit validation | actives 89% (n = 840) | Potency, µM, hits mostly inhibitors | shares compounds with VDR inh | VDR-coactivator inhibition assay, qHTS confirmation | AID 602199; note: potency is the fitted concentration of half-maximal effect
# VDR FP = confirmation of human VDR-coactivator binding inhibitors, fluorescein label. shares compounds with VDR inh. VDR-coactivator binding, fluorescein fluorescence polarization. Potency, µM (series often up to 57.1 µM), for the others: at the top dose activity change, negative = inhibition, actives largely listed as inhibitors. actives 48% (n = 840). AID 602200; note: potency is the fitted concentration of half-maximal effect
# VDR bla reporter = confirmation of human vitamin D receptor inhibitors in reporter cells; shares compounds with VDR inh; VDR beta-lactamase reporter cells, FRET ratio; cells co-treated with VDR agonist LG190178; Potency, µM (series often up to 46.1 µM), for the others: top-dose activity change, negative = inhibition, actives largely listed as inhibitors; actives 23% (n = 840); note: potency is the fitted concentration of half-maximal effect; % is set by controls: 0 for no effect and ±100 for the full control effect
# VDR viability = cell toxicity, VDR inhibitor hit counter-screen | shares compounds with VDR inh | Potency, µM (doses to about 48.3 µM), without a hit: at the highest dose activity change, negative = cytotoxicity, hits mostly cytotoxic | cytotoxicity counter-screen, cell viability, qHTS | actives 18% (n = 840) | AID 602204;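 note: potency is the fitted concentration of half-maximal effect; plate controls were DMSO for no effect and high-concentration cycloheximide for full effect; nearly all actives have a fitted effect of over 75% in size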
# Numbers without * were called inactive; ? = inconclusive; nt = no result given. The list is not random: actives were taken first. Their share in the collection is about 1.2%. Calls come from the whole dose curve; as a rule, active = well fitted curve in the direction sought with a large enough effect; inconclusive = small, poorly fitted or top-dose-only effect, or another doubt; inactive = no such curve, though single readings can be large; an effect the other way counts as inactive or inconclusive.
SMILES,EPAC1 antagonist,USP1-UAF1 inh,EPAC2 antagonist,EPAC1 agonist,EPAC2 ag,VDR inh,VDR confirm,VDR FP,VDR bla reporter,VDR viability,others
Cc1ccc(C(=O)/C=C/C(=O)O)cc1,-13%,1%,12%,-5%,6%,14µM*,7.5*,10µM*,20%,?,
C#CC(C)(C)NS(=O)(=O)c1cc(-c2nnc(Nc3ccc(C)cc3)c3ccccc23)ccc1C,nt,-28%,nt,nt,nt,2%,nt,nt,nt,nt,
Clc1ccc(C[n+]2csc3ccccc32)cc1,3%,-20%,6%,-7%,2%,50µM*,15*,?,19%,4%,
CN(CCO)c1cc(Sc2nc3ccccc3s2)c2nonc2c1[N+](=O)[O-],-10%,-18%,2%,6%,3%,25µM*,6.7*,3.5µM*,?,3.2µM*,
C=CCCN(Cc1ccc(OC)cc1)S(=O)(=O)c1ccccc1Br,nt,nt,nt,nt,nt,-12%,nt,nt,nt,nt,
O=C(CSc1ccc2nc(-c3ccccc3)cn2n1)Nc1ccccc1,nt,-11%,nt,nt,nt,-3%,nt,nt,nt,nt,
Cc1ccccc1C1CC(=O)Oc2cc(C)c(Br)c(C)c21 (stereo unspecified),nt,nt,nt,nt,nt,-4%,nt,nt,nt,nt,
Cc1cc2c(cc1Cl)N(C(=O)Nc1ccc(Oc3cccnc3C)nc1)CC2,nt,nt,nt,nt,nt,-5%,nt,nt,nt,nt,USP1-UAF1 confirm=?
Cc1ccc(C(=O)N2C(=S)C(c3ccc(F)cc3)=NC23CCN(C)CC3)cc1,1%,?,-2%,11%,-2%,?,18*,22µM*,26µM*,?,
CC(C)CCN(Cc1ccco1)C(=O)c1cc2c(Cl)nc3ccccc3c2s1,nt,?,nt,nt,nt,-16%,nt,nt,nt,nt,
O=C(NCCCCN1CCOCC1)c1cc2ccccc2o1,nt,nt,nt,nt,nt,0%,nt,nt,nt,nt,
O=C(/C=C/c1cccnc1)/C=C/c1cccnc1,-9%,-19%,0%,0%,10%,13µM*,2.7*,-14%,5.8µM*,15µM*,
COc1ccc(-c2cc(C(=O)Oc3cccc(C)c3C)c3ccccc3n2)cc1,nt,2%,nt,nt,nt,-9%,nt,nt,nt,nt,
Cc1ccc(SC2=NS(=O)(=O)c3ccccc32)c(C)c1,nt,nt,nt,nt,nt,35µM*,7.1*,8.9µM*,?,21µM*,
CCn1nc(C)cc1-c1nnc(Sc2ncc([N+](=O)[O-])s2)n1C,5%,-12%,0%,7%,-1%,7.9µM*,4.7*,3.5µM*,3.7µM*,?,
CCOc1cc(/C=C2\CN(C)C/C(=C\c3ccc(O)c(OCC)c3)C2=O)ccc1O,?,-27%,6%,-18%,-5%,?,18*,?,2.9µM*,27µM*,
